From PubChem BioAssay (NCI)
Compounds without any hit were thinned out: in the full panel of roughly 83,000, 20% have a hit.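 Activity criterion: percent growth below 10, measured after cells in 96-well plates were exposed to a single compound concentration for 48 hours.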 A number with no mark means an inactive call. Active and inactive are the calls of the source.

Experiments:
Experiment in all cases: NCI-60 one-dose screen, 48 h (100 = growth as untreated, 0 = no growth, -100 = all killed)
Conditions in all cases: 10 µM unless noted
BT-549 breast = tested on: BT-549 breast
MDA-MB-435 melanoma = tested on: MDA-MB-435 melanoma
SW-620 colon = tested on: SW-620 colon
MCF7 breast = tested on: MCF7 breast
HCT-116 colon = tested on: HCT-116 colon
HCC-2998 colon = tested on: HCC-2998 colon
KM12 colon = tested on: KM12 colon

| SMILES | growth (BT-549 breast) | growth (MDA-MB-435 melanoma) | growth (SW-620 colon) | growth (MCF7 breast) | growth (HCT-116 colon) | growth (HCC-2998 colon) | growth (KM12 colon) |
| --- | --- | --- | --- | --- | --- | --- | --- |
| COc1ccc2c(N)ncc(C#Cc3cc(C(=O)Nc4ccc(CN5CCN(C)CC5)c(C(F)(F)F)c4)cnc3C)c2c1 | 46% | -56.7% (active) | -57.7% (active) | -49.2% (active) | -75.8% (active) | 19.3% | -49.1% (active) |
| COC(=O)c1ccc2[nH]c(O)c(C(=Nc3ccc(N(C)C(=O)CN4CCN(C)CC4)cc3)c3ccc(OC)cc3)c2c1 | 22.5% | 29.6% | 4.33% (active) | 23.9% | 3.03% (active) | 30.8% | 13.1% |
| C/C=C(/C)C(=O)OC1C=C(CO)C(=O)C(OC(=O)/C(C)=C\C)C1C(C)C (stereo not drawn) | -32.7% (active) | -78.7% (active) | -59% (active) | -16.6% (active) | -76.1% (active) | -85.9% (active) | -41.3% (active) |
| CC(=O)OCC1O[C@@H](OC(C)=O)[C@@H](NC(=O)NS(=O)(=O)c2ccccc2)C(OC(C)=O)[C@@H]1OC(C)=O (stereo partly drawn) | 102% | 105% | 111% | 92.6% | 108% | 113% | 105% |
| CC1=C[C@@H]2c3c(c(O)c(O)c4oc5cc(O)cc(O)c5c(=O)c34)[C@@H](c3cc(O)c(O)c4oc5cc(O)cc(O)c5c(=O)c34)[C@@H]2C(C)(C)C1 | 12.1% | -42.1% (active) | -50.9% (active) | -44.8% (active) | -78.8% (active) | -34.5% (active) | -55.2% (active) |
| CN1CCN(Cc2ccc(NC(=O)c3cncc(C#Cc4c(N)ncc5ccc(F)cc45)c3)cc2C(F)(F)F)CC1 | 36.7% | -80.1% (active) | -43.2% (active) | 6.26% (active) | 4.69% (active) | 42.2% | -24.9% (active) |
| COc1cc(-c2nc3c(c(C)nc4c3nnn4-c3ccccc3)c(=O)o2)cc(OC)c1OC | 105% | 106% | 107% | 97.5% | 99.3% | 130% | 110% |
| O=C(Nc1cccc(Cn2c(=O)[nH]c3ccc(Oc4ncccn4)cc3c2=O)c1)c1cc(Cl)cc(Cl)c1 | -3.71% (active) | 67.3% | 89.5% | 64% | 59.9% | 85.6% | 40.6% |
| Cc1ccc(S(=O)(=O)NC(CCC(=O)Nc2ccccc2)C(=O)Nc2ccccc2)cc1 (stereo not drawn) | -14.9% (active) | -1.32% (active) | 11.1% | -8.66% (active) | -49.5% (active) | 0.86% (active) | 0.4% (active) |
| Cc1ccc(C(C)C)c(OCc2ccc(C(=O)N/N=C/c3cccc(O)c3O)cc2)c1 | 36.2% | 55.9% | 47.8% | 15.1% | 20.4% | 45.7% | 36.1% |
| COc1cccc(CNC(=O)c2cccc(C3CC(=O)c4c(cc(OC)c(OC)c4OC)O3)c2)c1 (stereo not drawn) | 32.8% | -42.4% (active) | 34.9% | 25.3% | 18.5% | 95.2% | 41.8% |
| COC(=O)c1ccc2[nH]c(O)c(C(=Nc3ccc(N(C)C(=O)CN4CCN(C)CC4)cc3)c3ccc4c(c3)OCO4)c2c1 | 3.64% (active) | 21.2% | 0.696% (active) | 11.1% | 0.577% (active) | 16% | 4.89% (active) |
| CCC(C)C1NC(=O)C(CCCCN)NC(=O)C(CCCCN)NC(=O)C(CC(C)C)NC(=O)C(CCCCN)NC(=O)C(C(C)CC)NC(=O)C(C(C)C)NC(=O)C(C(C)CC)NC(=O)C(CCCCN)NC(=O)C(CCCCN)NC(=O)C(C)NC(=O)C(CCCCN)NC(=O)C(CC(C)C)NC1=O (stereo not drawn) | 35.5% | 26.5% | 39.1% | 22.5% | 10.7% | 23.2% | 6.18% (active) |
| CC1(C)NCCC[C@]2(C)[C@H]3CC=C4[C@@H]5C[C@](C)(COC(=O)c6ccccc6C(=O)O)CC[C@]5(C)CC[C@@]4(C)[C@]3(C)CC[C@@H]12 | 72.4% | 62.4% | 67.2% | 41.1% | 16.5% | 73.4% | 55.2% |
| C/C(CCC(=O)O)=N/Nc1ccc([N+](=O)[O-])cc1 | 89.1% | 38.6% | 72.6% | 65.2% | 56.8% | 59.9% | 27.1% |
| CC(C)OC(=O)c1ccc2n1CCCc1cnc(Nc3ccccc3)nc1-2 | 86.4% | 42.7% | 91% | 65.4% | 73.2% | 104% | 52.8% |
| Cc1ncc(C(=O)Nc2ccc(CN3CCN(C)CC3)c(C(F)(F)F)c2)cc1C#Cc1cnc(NC2CC2)c2ncccc12 | -91.7% (active) | -86.4% (active) | -74.3% (active) | -76.8% (active) | -90% (active) | -54.4% (active) | -82.6% (active) |
| Cc1ccc(S(=O)(=O)Nc2cccc(Cn3c(=O)[nH]c4ccc(Oc5ncccn5)cc4c3=O)c2)cc1 | 65.2% | -10.1% (active) | 64.8% | 32.5% | 59% | 81.3% | 39.6% |
| Cc1nc2c(nnn2-c2ccccc2)c2nc(-c3ccc(Cl)cc3)oc(=O)c12 | 107% | 106% | 107% | 95.2% | 109% | 111% | 113% |
| C#CCCCCCCC[C@@H]1OC(=O)[C@H]([C@@H](C)CC)NC(=O)[C@H]([C@@H](C)CC)NC(=O)CC(=O)[C@@H]1C | 108% | 105% | 98.2% | 95.4% | 93.4% | 106% | 100% |
| C/C(=N\Nc1ccc(Cl)cn1)c1ccc2ccccc2n1 | 21.6% | 31.9% | 27.5% | 7.14% (active) | 6.22% (active) | 38.1% | 20.2% |
| C/C=C(/C)C(=O)OC1C=C(CO)C(=O)C(OC(=O)C(C)(O)C(C)Cl)C1C(C)C (stereo not drawn) | -9.98% (active) | -23.2% (active) | -45.7% (active) | 8.43% (active) | -56.5% (active) | -76.3% (active) | -45.1% (active) |
| c1cc[c]([Bi]([c]2ccccc2)[c]2ccccc2)cc1 | 96.8% | 90.4% | 92.9% | 97.5% | 104% | 96.5% | 97.1% |
| COC(=O)c1ccc2[nH]c(O)c(C(=Nc3ccc(N(C)C(=O)CN4CCN(C)CC4)cc3)c3ccc([N+](=O)[O-])cc3)c2c1 | 49.1% | 49.9% | 54.7% | 30.6% | 20.4% | 66.7% | 16.2% |
| c1ccc(Nc2ncc3c(n2)-c2cccn2CC3)cc1 | 102% | 105% | 102% | 13.4% | 92% | 47.5% | 27.9% |
| O=C1c2ccccc2CCc2ccccc21 | 99% | 100% | 99.3% | 94.9% | 98.2% | 97.5% | 102% |
| Clc1ccc(N/N=C/c2ccccn2)nc1 | 23.4% | 24.4% | 36.7% | 0.994% (active) | 11.1% | 24.5% | 24.9% |
| O=C1/C(=N\c2cc(=O)[nH]n2S(=O)(=O)c2ccccc2)Nc2ccccc21 | 106% | 108% | 99.3% | 96.5% | 99.3% | 104% | 99.4% |
| COC(=O)c1ccc2[nH]c(O)c(C(=Nc3ccc(N(C)C(=O)CN4CCN(C)CC4)cc3)c3ccc(C)cc3)c2c1 | -39.5% (active) | 10.3% | -26.5% (active) | -67.8% (active) | -66.1% (active) | 9.34% (active) | -17.3% (active) |
